# An excerpt weighted towards active compounds, which were near 2.4% of everything screened.
# D2 ag-1: HTS Assay for Allosteric Agonists of the Human D2 Dopamine Receptor: Primary Screen for Agonists; D(2) dopamine receptor (Homo sapiens), P14416; HEK293 T-REx D2 cells, calcium flux agonist mode; activation, % at 2 µM; 340,000 tested, 0.53% active;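 active = activation over 3 SD above normal in the single-dose calcium agonist read, cut at about 30% in these data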; note: 0% is about no effect
# Target sequence (P14416 whole entry, looked up): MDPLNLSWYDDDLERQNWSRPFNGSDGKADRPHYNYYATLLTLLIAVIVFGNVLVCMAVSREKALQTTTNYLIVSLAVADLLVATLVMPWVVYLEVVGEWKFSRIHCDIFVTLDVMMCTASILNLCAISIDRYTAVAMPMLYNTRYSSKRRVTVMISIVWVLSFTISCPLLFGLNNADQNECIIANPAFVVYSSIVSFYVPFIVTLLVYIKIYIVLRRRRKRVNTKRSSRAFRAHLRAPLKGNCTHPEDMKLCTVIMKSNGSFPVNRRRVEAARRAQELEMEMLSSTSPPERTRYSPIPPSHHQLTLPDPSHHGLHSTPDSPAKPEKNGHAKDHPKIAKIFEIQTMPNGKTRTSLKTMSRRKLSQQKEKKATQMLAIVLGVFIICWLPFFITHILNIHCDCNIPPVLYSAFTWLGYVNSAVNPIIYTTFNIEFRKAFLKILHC
#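 Tetracycline-induced HEK293 T-REx cells with force-coupled D2 receptor, plated overnight at 30 C, loaded with no-wash calcium dye. After a 10 s baseline, compound was pin-added and calcium flux read kinetically for 180 s; calcium rises flagged agonists.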
# D2 ag-2: Beta-Arrestin HTS for Positive Allosteric Modulators of the Human D2 Dopamine Receptor: Agonists | DiscoveRx PathHunter D2 beta-arrestin, luminescence, 90 min; 100% = 57 uM dopamine signal | activation, % (no concentration beside the values) | 360,000 tested, 0.084% active | AID 624465, 2012; in the data active = activation above about 40%
#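 DiscoveRx PathHunter D2 beta-arrestin cells (2,100/well) attached overnight, then compound-stimulated 90 min at 37 C in HBSS/10 mM HEPES/0.1% Tween-20 buffer; beta-galactosidase complementation read by luminescence after 1 h at ambient temperature. Dopamine 57 uM final (EC100) as control.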
# D2 antag: HTS Assay for Allosteric Antagonists of the Human D2 Dopamine Receptor: Primary Screen for Antagonists | D(2) dopamine receptor (Homo sapiens), P14416 | HEK293 TREx D2 cells, calcium flux, dopamine EC80 | inhibition, % at 10 µM | 340,000 tested, 2% active | AID 485344, 2010; in the data active = inhibition above about 30%; inactive = below that, where a call was filed; note: 0% is about no effect
#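 Read-out: kinetic calcium fluorescence (1 cycle/s) in inducible HEK293 T-REx D2 cells after an EC80 dopamine addition that followed 180 s compound preincubation. Loss of the dopamine response indicates antagonism.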
# D2 PAM-1: HTS Assay for Positive Allosteric Modulators of the Human D2 Dopamine Receptor: Primary Screen for Potentiators; AID 485347, 2010; HEK293 T-REx D2, calcium flux, EC20 dopamine potentiation; 340,000 tested, 0.34% active; potentiation, % at 10 µM; D(2) dopamine receptor (Homo sapiens), P14416;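 active = potentiation over 3 SD above the plate norm, cut at about 30% in these data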; note: 0% is about no effect
#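 Cells plated with tetracycline inducer and held overnight at 30 C; calcium dye loaded 30–90 min at room temperature; baseline taken, compound added and read 180 s; EC20 dopamine then added and read 180 s.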
# D2 PAM-2: Beta-Arrestin HTS for Positive Allosteric Modulators of the Human D2 Dopamine Receptor: Potentiators. D(2) dopamine receptor (Homo sapiens), P14416. DiscoveRx D2 beta-arrestin cells, luminescence, 90 min; 100% = 57 uM dopamine signal. potentiation, % (concentration not given with the values). 360,000 tested, 0.23% active; in the data active = potentiation above about 50%
#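 PathHunter D2 cells, attached overnight at 37 deg C, received compound in DMSO plus dopamine at EC20 (50 nM final) for 90 min at 37 deg C. Beta-arrestin recruitment was read as luminescence after 1 h with detection reagent at ambient temperature.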
# * hit, by the source's call; u = inconclusive; x = not tested or not shown.
SMILES,D2 ag-1,D2 ag-2,D2 antag,D2 PAM-1,D2 PAM-2
CC1CCCC(C)N1CCCNC(=O)c1ccc2nc(N3CCOCC3)sc2c1 (stereo unspecified),x,-7.2,x,5.5,-15.2
Cc1ccc(NC(=O)C2CCN(S(=O)(=O)c3ccc4c(c3)NC(=O)CO4)CC2)cc1,7.0,-2.7,32.0*,-19.5,-10.3
CCCC(=O)Nc1ccc(OCC(=O)OC)cc1,1.3,0.8,15.7,-2.4,-8.4
COc1ccc2ccccc2c1/C=N/NC(=O)c1ccc([N+](=O)[O-])cc1,-1.5,-1.4,70.5*,-27.7,-15.6
COc1ccc(OC)c(N)c1,-1.0,1.8,-20.9,-9.1,60.9*
CN(C)S(=O)(=O)c1ccc(NC=C(C#N)C#N)cc1,-0.4,0.3,2.4,-14.5,-4.0
CS(=O)(=O)Cc1ccc(C(=O)NC2CCN(Cc3ccccc3)C2)cc1 (stereo unspecified),0.1,1.6,26.9,-10.9,-10.9
COc1ccccc1N1CCN(Cc2ccc(O)c3ncccc23)CC1,-0.4,-9.9,-25.7,15.9,-28.3
CCOC(=O)C1CCCCN1C(=O)c1ccc2nc(Cc3ccc(OC)cc3)oc2c1 (stereo unspecified),-0.3,u,-17.5,30.7*,1.6
COc1ccc2nc(Nc3sc4c(c3C(N)=O)CCCC4)sc2c1,1.6,u,14.1,-7.5,54.7*
CCN1CCCC1CNC(=O)c1[nH]c2ccc(OC)cc2c1C (stereo unspecified),x,-4.6,40.1*,-34.6,-22.2
COc1ccc(NC(=O)Nc2sc3nc4n(c(=O)c3c2C)CCC(C)CC4)cc1OC (stereo unspecified),-0.5,x,x,-1.8,x
COc1ccc(-c2cc(C(F)(F)F)nc(SCC(=O)NCc3ccc(Cl)cc3)n2)cc1,x,x,x,-7.3,x
CCCN(CCC)CCNC(=O)C1CCN(S(=O)(=O)c2cccc3nsnc23)CC1,0.8,6.0,37.5*,-6.0,-13.9
CCn1c(SCc2ccc([N+](=O)[O-])cc2)nnc1C(C)NC(=O)c1ccc(C)cc1 (stereo unspecified),-0.5,-1.5,-5.5,-5.2,-6.5
O=C(COC(=O)CSc1nnc(-c2ccc(Cl)cc2)o1)Nc1cc(Cl)ccc1Cl,0.0,-3.0,4.6,-5.1,-14.7
COc1ccc(C(=O)NNC(=S)NC(=O)c2ccc(F)cc2)cc1Br,x,7.6,x,x,-9.1
COc1cccc(-c2nc(CS(=O)(=O)CC(=O)NC3CC3)c(C)o2)c1,-0.4,-1.9,-6.9,-1.3,-5.8
O=C(O)c1cccnc1Nc1cccc(C(F)(F)F)c1,-1.4,-0.6,55.6*,4.7,17.3
CN(C)c1ccc(/C=C2\SC(=S)N(Nc3ncc(C(F)(F)F)cc3Cl)C2=O)cc1,45.3*,-6.0,-18.8,-3.2,-23.3
O=C(Nc1ccccc1C(=O)O)c1cccc(NS(=O)(=O)c2ccc(Br)cc2)c1,x,2.6,x,x,81.7*
Cc1nc2ncccn2c1-c1csc(NCc2ccco2)n1,0.3,0.8,1.0,37.9*,-20.3
CCc1ccc(NC(=O)c2cnn3ccccc23)cc1,-1.0,-3.5,41.8*,-0.7,-11.3
COc1cc(/C=C2\CC/C(=C\c3ccc(OCCO)c(OC)c3)C2=O)ccc1OCCO,76.2*,10.3,0.4,21.5,8.9
Cc1ccc(NC2=C(Cl)C(=O)OC2NC(=O)c2ccccc2)cc1 (stereo unspecified),1.3,-0.6,54.9*,-3.9,-6.2
Cc1cccc(N2CCN(C(=O)c3sc4nc5n(c(=O)c4c3C)CCC5)CC2C)c1 (stereo unspecified),-1.1,x,x,15.7,x
Cc1cc(-c2ccccc2)nc2cc(C(=O)NCc3ccco3)nn12,-0.4,-2.4,1.3,35.5*,-3.9
CC(=O)N1CCOc2ccc(S(=O)(=O)N3CCC(C(=O)Nc4cc(C)cc(C)c4)CC3)cc21,-0.8,-1.7,52.0*,-12.3,-23.4
